Screening data: PubChem, several laboratories
In the library only some 1.3% were active in any assay of this set; here they are far more common.
HTR5A ag: counter-screen for OPRM1-OPRD1 agonists: human HTR5A agonism. HTR5A agonist assay, luminescence, cell-based. activation, % at 9.3 µM. AID 504692. 340,000 tested, 0.61% active. P47898; in the data active = activation mostly above about 9.5%, no sharp cut-off; inactive = mostly below about 7.6%
PvdQ acylase: blocks Pseudomonas aeruginosa PvdQ acylase activity; purified PvdQ acylase, fluorescence plate reader; inhibition, % at 10 µM; 340,000 tested, 0.063% active; AID 488965; in the data active = inhibition above about 30%, passing the limit was not always enough
HTR5A inv ag: counter-screen for OPRM1-OPRD1 inverse agonists: human HTR5A inverse agonism; P47898; HTR5A cell line, luminescence; 340,000 tested, 0.083% active; AID 504634; inhibition, % at 9.3 µM; in the data active = inhibition mostly above about 23%, no sharp cut-off; inactive = mostly below about 18%
MOR-DOR inv ag: inverse agonists of human mu-delta opioid receptor heterodimerization; P35372+P41143; cell-based MOR-DOR heterodimer luminescence, inverse agonism; inhibition, % at 9.3 µM; 340,000 tested, 0.21% active; AID 504357; in the data active = inhibition above about 22%, passing the limit was not always enough
Target sequence (P35372 whole entry, looked up): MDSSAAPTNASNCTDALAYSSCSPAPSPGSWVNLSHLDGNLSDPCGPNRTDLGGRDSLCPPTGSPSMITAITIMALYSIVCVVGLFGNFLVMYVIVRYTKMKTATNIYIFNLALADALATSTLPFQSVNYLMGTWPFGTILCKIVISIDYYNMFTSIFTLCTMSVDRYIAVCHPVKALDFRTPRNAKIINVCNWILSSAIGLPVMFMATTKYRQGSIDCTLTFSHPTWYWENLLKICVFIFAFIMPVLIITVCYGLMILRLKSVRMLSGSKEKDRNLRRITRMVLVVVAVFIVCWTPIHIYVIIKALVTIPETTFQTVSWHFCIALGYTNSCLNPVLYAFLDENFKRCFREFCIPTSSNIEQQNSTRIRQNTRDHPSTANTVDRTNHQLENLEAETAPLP
Target sequence (P41143 whole entry, looked up): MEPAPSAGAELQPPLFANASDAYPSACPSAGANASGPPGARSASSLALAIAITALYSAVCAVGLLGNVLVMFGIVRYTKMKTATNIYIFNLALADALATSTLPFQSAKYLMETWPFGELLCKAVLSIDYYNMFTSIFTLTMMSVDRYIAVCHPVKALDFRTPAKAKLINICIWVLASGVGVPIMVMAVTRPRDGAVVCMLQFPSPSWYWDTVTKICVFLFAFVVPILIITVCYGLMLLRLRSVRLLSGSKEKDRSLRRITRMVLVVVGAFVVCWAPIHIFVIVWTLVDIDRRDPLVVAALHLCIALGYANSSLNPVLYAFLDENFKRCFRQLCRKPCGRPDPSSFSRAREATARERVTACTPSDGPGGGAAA
Yeast superoxide: yeast age-related superoxide inhibition as caloric restriction mimetic | S. cerevisiae aged cells, superoxide DHE fluorescence; stronger effect = lower value | 330,000 tested, 0.18% active | superoxide response (% of plate mean), % at 10 µM;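 active = superoxide response under a set limit, about three screen SD below normal, cut at about 65% in these data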;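 note: yeast aged for seven days with compound at 30 °C before DHE staining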
MOR-DOR ag: OPRM1-OPRD1 heterodimerization agonism | P35372+P41143 | cells, luminescence | activation, % at 9.3 µM | 340,000 tested, 0.3% active | AID 504326; in the data active = activation above about 18%
Of the large screens only hits and unclear results are named; the others gave an inactive call.

Cc1cc(CNC(=S)Nc2ccc(Br)cc2Cl)nn1C	none
CC(=O)n1cc(/C=N/NC(=O)c2ccccc2O)c2ccccc21	none
Cc1nc2ccccc2n1S(=O)(=O)c1ccc(S(=O)(=O)N2CCCCCC2)cc1	HTR5A ag 14
C=CCC1CCC/C(=N\NS(=O)(=O)c2ccc(C)cc2)C1 (stereo unspecified)	HTR5A ag 13
N#Cc1cc([N+](=O)[O-])ccc1Oc1cccc(/C=N/NC(=O)c2cccc(Cl)c2)c1	PvdQ acylase 63
Cc1cccc(C)c1OCc1cc(C(=O)N(Cc2c(C)nn(C)c2C)C2CC2)no1	HTR5A ag 11.4
N#Cc1ccccc1S(=O)(=O)N1CCN(S(=O)(=O)c2ccc(Br)c(C(=O)O)c2)CC1	none
COc1ccc(OC)c2c1cc(C(=O)N[C@H](C(=O)N1CCC[C@H]1C(=O)O)C(C)C)n2C	none
CCOC(=O)C1(CC2CC2)CCN(Cc2cn[nH]c2-c2cccc(F)c2)CC1	none
COc1ccc(NC(=O)Nc2cccc3c2O[C@H](CN(C)S(=O)(=O)c2c(C)noc2C)[C@@H](C)CN([C@H](C)CO)C3=O)cc1	HTR5A ag 10.4
C[C@]12CCC(=O)CC1CCC1C2CC[C@@]2(C)C1CC[C@@]21CCO1 (stereo partly specified)	none
COc1ccc(NC(=O)CN2CCOCC2)cc1S(=O)(=O)N1CCCCC1	none
CCn1cc(Cl)c(C(=O)N2N=C(c3ccc4ccccc4c3)CC2c2ccccc2O)n1 (stereo unspecified)	HTR5A ag 11.8
Cc1ccc2c(c1)C(c1ccc(O)cc1)(c1ccc(O)cc1)C(=O)N2C	HTR5A ag 10
O=C(Nc1cccc(S(=O)(=O)N2CCOCC2)c1)c1cc(S(=O)(=O)N2CCOCC2)c(Cl)cc1Cl	none (no result: Yeast superoxide)
Brc1ccc(Br)c2cnccc12	none (no result: Yeast superoxide)
CC1CCN(S(=O)(=O)c2ccc3c(c2)N(CC(=O)NCCCN2CC(C)CC(C)C2)C(=O)CS3)CC1 (stereo unspecified)	none
COc1ccc(-c2ccc3c(N)c(C(=O)c4ccc(OC)c(OC)c4)sc3n2)cc1	none
O=C(c1ccc(Cl)cc1Cl)N1CCC(C(=O)N2CCOCC2)CC1	none
Fc1ccc(-n2cc(-c3ccccc3)c3c(NN4CCOCC4)ncnc32)cc1	HTR5A inv ag 46, MOR-DOR inv ag 34
O=C(Nc1ccccc1)C(Cl)C(=O)c1ccccc1 (stereo unspecified)	HTR5A inv ag 50.7, MOR-DOR inv ag 95.6
CC(C)c1cc(C(=O)N2CCCC(N3CCN(c4ccc(F)cc4)CC3)C2)n(C)n1 (stereo unspecified)	HTR5A ag 10 (no result: Yeast superoxide)
Cc1nn(C(=O)c2ccco2)c(C)c1Sc1ccc(Br)cc1	none
COc1ccc(C(=O)C2CCCN(C(=O)c3ccoc3C)C2)cc1F (stereo unspecified)	none
CCC(=O)Nc1ccc(Cl)c(NC(=O)c2ccc([N+](=O)[O-])cc2)c1	HTR5A ag 12
COc1cc2c(cc1OC)C1(CCCC1)CNC2c1cccc([N+](=O)[O-])c1 (stereo unspecified)	HTR5A inv ag 37.8, MOR-DOR inv ag 34.7
N#C/C(=C(/O)c1ccco1)c1nc2ccccc2[nH]1	HTR5A ag 10.9
COc1ccc(NC(=O)c2cc(-c3cc(C)cc(C)c3O)n[nH]2)cc1Cl	HTR5A ag 11
O=C(/C=C/c1ccc(Br)cc1)NC1CCCCCC1	HTR5A ag 14
CC(=O)C(Cl)C(=O)Nc1ccccc1 (stereo unspecified)	MOR-DOR inv ag 74.5 (no result: Yeast superoxide)
Cc1c(CC(=O)N[C@@H](C)C(=O)O)c(=O)oc2cc3oc4c(c3cc12)CCCC4	none
O=C(C[C@H]1C/C=C\CC[C@H](Cc2ccc(F)cc2)C(=O)OCCNC1=O)NCCO	none
Cc1noc(C)c1Cc1c(Cl)cccc1Cl	none
COC(=O)C1CCN(C2CC(=O)N(c3cc(C)cc(C)c3)C2=O)CC1 (stereo unspecified)	PvdQ acylase 36.3
N/C(=N\OC(=O)c1ccc(Cl)cc1)c1ccccn1	none
COc1ccc(Cl)cc1NC(=O)CN(C)Cc1cccs1	none
CC1CCN(S(=O)(=O)c2ccc(NC(=O)Cn3nnc(-c4ccccc4)n3)cc2)CC1	HTR5A ag 16, MOR-DOR ag 31
Cc1ccc(S(=O)(=O)N2CCC(C(=O)N3CCC[C@H]3C(=O)NCC(C)C)CC2)cc1	none
COc1ccc(CNC(=O)[C@@H]2CC=C[C@@H]3CCN(Cc4ccc(Cl)c(Cl)c4)C(=O)[C@@H]32)cc1	none
C[C@@H]1CN([C@@H](C)CO)C(=O)Cc2cc(NC(=O)Nc3ccc4c(c3)OCO4)ccc2O[C@@H]1CN(C)C(=O)NC1CCCCC1	none
CCOC(=O)C1CCCN(C(=O)COc2ccc(C(=O)c3ccccc3)cc2)C1 (stereo unspecified)	none (no result: Yeast superoxide)
CC(=O)C1=C(O)C(=O)N(Cc2cccnc2)C1c1ccc(Cl)cc1Cl (stereo unspecified)	HTR5A ag 12
COc1ccccc1N/C=C(\C#N)c1nc2ccccc2[nH]1	HTR5A ag 13
COC(=O)c1noc(-c2ccc(OC)cc2)n1	PvdQ acylase 70.9
O=C(Nc1cccc(S(=O)(=O)N2CCCCCC2)c1)C1CCN(C(=O)c2ccc(F)cc2)CC1	none
CC(C)(C)NC(=O)C1CC(=O)N(CCc2ccc(F)cc2)C1 (stereo unspecified)	none
COc1ccc(C(=O)c2sc3nc(-c4ccccc4)ccc3c2N)cc1OC	HTR5A ag 17.8
CC(Oc1ccc(Cl)cc1)C(=O)NCC1CCCO1 (stereo unspecified)	none
O=C(/C=C/c1ccc(Br)cc1)c1ccco1	PvdQ acylase 56
CCC(C)N1CCC2(CC1)N=c1c(c3c4c5c(C)c(O)c3c(O)c1=NC(=O)C(C)=CC=C[C@H](C)[C@H](O)[C@@H](C)[C@@H](O)[C@@H](C)[C@H](OC(C)=O)[C@H](C)[C@@H](OC)C=CO[C@@](C)(O5)C4=O)N2 (stereo partly specified)	none
Cc1ccc(C(=O)OCC(=O)N2CCNC2=O)c(C)c1	none (no result: Yeast superoxide)
Cc1cc(C(=O)COC(=O)c2ccc3c(c2)OCO3)c(C)n1CC1CCCO1 (stereo unspecified)	none
O=[N+]([O-])c1c(Nc2ccccc2O)ccc2nonc12	none
Cc1ccc(-n2c(C)cc(C(=O)COc3cccnc3[N+](=O)[O-])c2C)cc1	none
O=C(NCc1ccc(Cl)cc1)C1CCN(c2cnccn2)CC1	none
C=CCN=C(NC#N)SC	Yeast superoxide 43
CCN(c1ccccc1)S(=O)(=O)c1ccc(C(=O)N(CCCN(C)C)c2nc3cc4c(cc3s2)OCO4)cc1	MOR-DOR ag 31.5
COc1ccc(-c2cc(C(=O)N/N=C/c3cccnc3)c3cc(C)cc(C)c3n2)cc1	none
O=C(NC(C(=O)c1ccccc1)N1CCOCC1)c1cccs1 (stereo unspecified)	HTR5A ag 12.5
CCN(c1ccccc1)S(=O)(=O)c1cc(C(=O)Nc2ccccc2Cl)ccc1F	PvdQ acylase 49
Cc1ccccc1-n1c(=O)c2ccccc2n(CC(=O)NCc2ccco2)c1=O	none
O=C(Nc1ccc(-n2cc(Br)cn2)cc1)c1ccncc1	none
NC(=O)CSCc1c(Cl)cccc1Cl	HTR5A ag 12.5
COc1ccccc1NC(=O)OC(C)c1ccc(Cl)cc1 (stereo unspecified)	HTR5A ag 17.2
O=C(NCC(c1ccco1)N1CCc2ccccc2C1)c1ccc(F)cc1 (stereo unspecified)	none
CCCCNCC1C(Oc2ccc(Cl)cc2)C(=O)N1c1ccccc1C (stereo unspecified)	HTR5A ag 12.3
Cc1ccc(N=C2C(=O)Nc3ccc(C)c(Br)c32)cc1	MOR-DOR inv ag 67
